Data on 35 compounds can be found in ChEMBL document CHEMBL3433997, “St. Jude Leishmania screening dataset” (2016).

Broadly, the inhibition is the change of the read-out against control, counted positive when it falls.

What all share (type): functional
In assay [1] the target is Solute carrier family 2, facilitated glucose transporter member 1 (Homo sapiens) (UniProt P11166). In words: ST_JUDE_LEISH: Cytotoxicity at 2uM final concentration against transgenic Leishmania Mexicana promastigotes LmGLUT1 that are glucose transport deficient and complemented with the human glucose transporter GLUT1. Activity is measured by DNA content using SYBR green in vitro.

Assay [2] addresses Hexose transporter 1 (Plasmodium falciparum) (UniProt O97467). Kind of assay: ST_JUDE_LEISH: Cytotoxicity at 2uM final concentration against transgenic Leishmania Mexicana promastigotes LmPfHT that are glucose transport deficient and complemented with the Plasmodium falciparum hexose transporter. Activity is measured by DNA content using SYBR green in vitro.
In assay [3] the target is Glucose transporter (Leishmania mexicana) (UniProt O61059). Kind of assay: ST_JUDE_LEISH: Cytotoxicity at 2uM final concentration against transgenic Leishmania Mexicana promastigotes LmGT2 that are glucose transport deficient and complemented with the L. Mexicana glucose transporter 2. Activity is measured by DNA content using SYBR green in vitro.

Solute carrier family 2, facilitated glucose transporter member 1 (Homo sapiens), sequence (P11166 whole entry): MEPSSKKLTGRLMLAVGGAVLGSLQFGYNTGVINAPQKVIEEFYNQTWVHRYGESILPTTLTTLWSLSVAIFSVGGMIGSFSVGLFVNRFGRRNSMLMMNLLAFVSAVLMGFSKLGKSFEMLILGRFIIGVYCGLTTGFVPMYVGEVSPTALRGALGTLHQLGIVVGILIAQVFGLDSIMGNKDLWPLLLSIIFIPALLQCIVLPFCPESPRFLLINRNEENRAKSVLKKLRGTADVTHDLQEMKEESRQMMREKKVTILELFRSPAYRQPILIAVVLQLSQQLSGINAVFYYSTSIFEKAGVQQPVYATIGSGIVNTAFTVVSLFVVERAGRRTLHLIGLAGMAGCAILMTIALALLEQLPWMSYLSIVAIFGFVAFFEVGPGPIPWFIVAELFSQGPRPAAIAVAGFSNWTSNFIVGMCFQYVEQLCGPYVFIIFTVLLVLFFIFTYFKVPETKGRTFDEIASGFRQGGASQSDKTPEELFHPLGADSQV

Consider `CN1CCCC1CCNc1ncc2c(-c3ccc(NC(=O)Nc4cc(C(F)(F)F)ccc4F)cc3)nn(C)c2n1` (stereo not given), for which the inhibition in assay [1] turned out to be 3.33%; in assay [2], 1.92%; in assay [3] it was 3.95%.

As for `COc1ccc(OC)c(-c2ccc(=O)n(CC(=O)Nc3cccc4ccccc34)n2)c1`, the inhibition in assay [1] amounted to 12.4%; in assay [2], 11.6%; in assay [3], 6.44%.

Consider `CC(C)(c1ccccc1)c1ccc(O)c(CN2CCOCC2)c1`, for which the values for the inhibition in assay [1], in assay [2] and in assay [3] were -0.49%, -1.3% and -0.41%, respectively.

For the compound `O=C(NC1CCN(c2ccnc3cc(Cl)ccc23)C1)c1cccc(F)c1` (stereo not given), the inhibition in assay [1] came out at 0.95%; in assay [2] it was 1.46%; in assay [3], 1.42%.

As to `Cc1c2ccncc2c(C)c2c1[nH]c1cc(Cc3ccccc3)c(O)cc12`, the inhibition in assay [1] is 3.52%; in assay [2] it was 4.1%; in assay [3], -3.09%.

`O=C(NC1CCC(N2CCC(c3ccccc3C(F)(F)F)CC2)CC1)c1cc2ccccc2[nH]1` (stereo not given): the inhibition was found to be 8.86% in assay [1], 5.68% in assay [2] and 31.2% in assay [3].

With `N#Cc1cc(C(=O)Nc2ccccc2)c(N)nc1SCC(=O)NC(c1ccccc1)c1cccs1` (stereo not given), the inhibition is 4.19% in assay [1], 1.36% in assay [2] and 4.48% in assay [3].

`CCOC(=O)N(C)/N=C/[C@H](CCc1ccccc1)NC(=O)[C@H](CC(C)C)NC(=O)c1cc2cccc(OC)c2o1`: the figures for the inhibition in assay [1], in assay [2] and in assay [3] were 5.68%, 3.47% and 5.24%, respectively.

Consider `O=C(/C=C/c1ccc(Cl)c(Cl)c1)NCCCCCN1CCCN(C(=O)Nc2cc(F)cc(F)c2)CC1`, for which the results for the inhibition in assay [1], in assay [2] and in assay [3] were 9.22%, 8.04% and 8.86%, respectively.

As to `O=C(Nc1ccccc1)Nc1cccc(-c2cc(CNCCc3ccccc3)sc2-c2ccncc2)c1`, the results for the inhibition in assay [1], in assay [2] and in assay [3] were -0.01%, -0.54% and 4.67%, respectively.

With `CCCCc1ccc2ncc(C(=O)OCC)c(O)c2c1`, the inhibition in assay [1] was -1.09%; in assay [2], -0.73%; in assay [3] it was -3.16%.

Take `CC1(C)[C@H]2CC[C@@H](CNc3nc(NCCc4c[nH]cn4)nc(Nc4ccc(Oc5ccccc5)cc4)n3)[C@@H]1C2`: the inhibition in assay [1] is 1.23%; in assay [2] it was -1.54%; in assay [3], -1.61%.

`CC(C)(C)NC(=O)c1ccc(Oc2ccc(OC(F)(F)F)cc2)c(NC(=O)C(C)(C)C)c1`: the inhibition in assay [1] was -3.08%; in assay [2] it was -1.32%; in assay [3], -2.26%.

With `c1ccc2c3c([nH]c2c1)C(c1ccc2c(c1)CCO2)N(c1ncnc(N2CCN(CCCN4CCOCC4)CC2)n1)CC3` (stereo not given), the figures for the inhibition in assay [1], in assay [2] and in assay [3] were 8.79%, 3.13% and 1.89%, respectively.

Turning to `Oc1ccc(CCCNc2nc(NCc3ccccc3-c3ccccc3)nc(N3CCNCC3)n2)cc1`, the inhibition in assay [1] is -0.81%; in assay [2], -2.76%; in assay [3], 1.36%.

With `O=C(/C=C/c1ccc(Cl)c(Cl)c1)NCCCCCCN1CCCN(C(=O)Nc2ccc(F)c(Cl)c2)CC1`, the inhibition amounted to 3.61% in assay [1], 2.44% in assay [2] and 2.6% in assay [3].

For the compound `CCN(CC)CCN1C(=O)c2oc3ccc(F)cc3c(=O)c2C1c1cccc(Cl)c1` (stereo not given), the values for the inhibition in assay [1], in assay [2] and in assay [3] were -2.07%, 2.22% and 4.25%, respectively.

For the compound `O=C(/C=C/c1ccc(Cl)c(Cl)c1)NCCCCCN1CCC(c2c[nH]c3ccccc23)CC1`, the figures for the inhibition in assay [1], in assay [2] and in assay [3] were 1.33%, 4.32% and 3.63%, respectively.

In the case of `CS(=O)(=O)c1ccc(-c2cnc(N)c(-c3cccc(O)c3)c2)cc1`, the inhibition worked out at 6.6% in assay [1], 6.49% in assay [2] and 6.07% in assay [3].

`COc1ccc(C(=O)O)cc1OCc1ccccc1`: the results for the inhibition in assay [1], in assay [2] and in assay [3] were 0.41%, -0.29% and 0.75%, respectively.

For `CC(C)CN1CCN(c2nc(C#N)c3c(c2C(=S)NC2CCCCC2)CC(C)(C)OC3)CC1`, the inhibition in assay [1] was 0.49%; in assay [2], -1.31%; in assay [3] it was -1.75%.

For `FC(F)(F)c1ccc2[nH]c(-c3ccc(-c4cccc(CNCc5cnn(-c6ccccc6)n5)c4)s3)nc2c1`, the inhibition came out at 2.87% in assay [1], 3.4% in assay [2] and 2.46% in assay [3].

As to `COc1ccc(Nc2nccc(N3CCC(NC(=O)Nc4ccc5c(c4)OCO5)C3)n2)cc1` (stereo not given), the figures for the inhibition in assay [1], in assay [2] and in assay [3] were 0.18%, 1.7% and 1.21%, respectively.

Turning to `CC(C)Cn1cc2c(ccc3nc(N)nc(N)c32)n1`, the values for the inhibition in assay [1], in assay [2] and in assay [3] were 1.25%, 0.94% and 0.32%, respectively.

Turning to `CCOC(=O)c1ccc(NC(=O)N[C@@H](Cc2ccccc2)C(=O)NC2CCN(Cc3ccc(O)cc3)C2)cc1` (stereo not given in full), the inhibition in assay [1] is -1.09%; in assay [2], 1.43%; in assay [3], -7.4%.

For the compound `O=C(c1ccco1)N1CCN(c2nc(-c3ccc(Cl)cc3)nc3ccccc23)CC1`, the inhibition in assay [1] was 6.35%; in assay [2], 1.81%; in assay [3] it was 4.42%.

On to `CCN(CC)CCCN(CCCN(CC)CC)c1cc(C)nc(Nc2ccc(Cl)cc2)n1`, for which the inhibition in assay [1] stood at 2.61%; in assay [2], 0.88%; in assay [3], 0.26%.

`OC(CNc1ccnc(Nc2ccc(Cl)cc2)n1)c1ccccc1C(F)(F)F` (stereo not given): the inhibition in assay [1] is 10%; in assay [2], 9.74%; in assay [3], 5.08%.

Take `Cc1cccc2nc(-c3cccc(-c4cccc(NC(=O)COc5ccccc5C(N)=O)c4)c3)[nH]c12`: the inhibition in assay [1] was -0.32%; in assay [2], 3.3%; in assay [3], 2.14%.

On to `CCC1(C)CC(CCNCc2ccccc2O)(c2ccccc2OC)CCO1` (stereo not given), for which the inhibition in assay [1] is 0.62%; in assay [2] it was -0.31%; in assay [3], 0.88%.

Regarding `CC(=O)Nc1ccc(CN2CCC(CNC(=O)c3cc(-c4cccc(Cl)c4)cs3)C2)cc1` (stereo not given), the inhibition in assay [1] was -1.53%; in assay [2], 0.33%; in assay [3], 3.3%.

Take `N#Cc1cccc(Nc2nccc(NCC(O)c3ccccc3C(F)(F)F)n2)c1` (stereo not given): the inhibition in assay [1] came to 9.64%; in assay [2], 7.25%; in assay [3], 3.83%.

Consider `O=C(NCCN1CCCC1)N1CCCN(c2ncnc3cc(-c4ccc(F)cc4)sc23)CC1`, for which the inhibition was -1.05% in assay [1], -2.33% in assay [2] and 4.44% in assay [3].

Turning to `CN(C)Cc1ccc(-c2cc3c(-c4ccc(CN(C)C)cc4)ccnc3[nH]2)cc1`, the inhibition in assay [1] is 5.17%; in assay [2], 12.8%; in assay [3] it was 2.4%.

Regarding `CCCCNC(=O)[C@@H]1CCCN1C(=O)c1ccc(O)c(-c2ccc(Cl)c(Cl)c2)c1`, the figures for the inhibition in assay [1], in assay [2] and in assay [3] were 1.42%, 0.27% and -3.49%, respectively.
